Test results taken from PubChem BioAssay (NCATS).
Records with an inconclusive call do not appear. Activity calls are given as the source filed them. Calls follow the shape of the dose curve; as a rule, active = well fitted inhibition curve with a large enough effect; inconclusive = small, poorly fitted or top-dose-only effect; inactive = flat fitted curve, though single readings scatter.

Assays:
CRL-7250 = normal cell line; assay: Cytotoxic Profiling of Annotated Libraries Using Quantitative High-Throughput Screening (AID 1296008); conditions: Five cell lines viability, CellTiter-Glo ATP luminescence, 48-72 h; max response: active compounds read low; also: potency is read from the fitted curve at half-maximal effect; as to max response: % is scaled to controls: 0 for no effect and ±100 for the full control effect
Summary of the method: (§1)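 Cytotoxicity was measured as CellTiter-Glo ATP luminescence, read after 10 min at room temperature. Compound treatment of the cells lasted 48 or 72 hr at 37 degrees Celsius in a qHTS format.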

HEK293 = assay: as above; conditions: Five cell lines viability, CellTiter-Glo ATP luminescence, 48-72 h; max response: active compounds read low
Summary of the method: as §1

HaCat [1] = assay: as above; conditions: Five cell lines viability, CellTiter-Glo ATP luminescence, 48-72 h; max response: active compounds read low
Summary of the method: as §1

KB-3-1 = assay: as above; conditions: Five cell lines viability, CellTiter-Glo ATP luminescence, 48-72 h; max response: active compounds read low
Summary of the method: as §1

NIH3T3 = assay: as above; conditions: Five cell lines viability, CellTiter-Glo ATP luminescence, 48-72 h; max response: active compounds read low
Summary of the method: as §1

HACAT [2] = assay: qHTS assay to identify novel small-molecules to repurpose for Merkel cell carcinoma treatment (AID 1296009); conditions: MCC and control cell lines, CellTiter-Glo viability, 72 h; at 44.8 µM (top of the series) unless noted
Summary of the method: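 72 hr, 37 degree celsius; NPC 8-pt / MIPE 11-pt dose response; compound pinned in DMSO; CellTiter-Glo, 10 min RT, luminescence; normalized to no-cell and DMSO controls.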
Also: nearly all actives have a fitted effect of over 60% in size.

Cc1cc(Cn2cnc3c2CC(C(=O)O)N(C(=O)C(c2ccccc2)c2ccccc2)C3)ccc1N(C)C (stereo not given)
inactive: outcome (CRL-7250) | max response (HEK293) -1.68% | outcome (HaCat [1]) | max response (KB-3-1) 5.82% | max response (NIH3T3) 1.33% | outcome (HACAT [2])

C[C@]1(OC(=O)/C=C/c2ccc(O)cc2)C[C@@H](O)[C@]2(O)C=CO[C@@H](O[C@@H]3O[C@H](CO)[C@@H](O)[C@H](O)[C@H]3O)C12 (stereo not given in full)
inactive: max response (CRL-7250) 4.79% | max response (HEK293) -2.23% | outcome (HaCat [1]) | max response (KB-3-1) 6.86% | outcome (NIH3T3) | outcome (HACAT [2]) inactive [at 17.4 µM]

c1cc(-c2cc(C3CCNCC3)[nH]n2)ccn1
inactive: max response (CRL-7250) -3.47% | max response (HEK293) -20.2% | outcome (HaCat [1]) | max response (KB-3-1) 2.66% | outcome (NIH3T3) | outcome (HACAT [2]) inactive [at 17.4 µM]

CC(=O)O[C@@H]1C[C@@H](C)[C@](O)(CCC2=CC(=O)OC2)[C@@]2(C)CCCC(C)(C)C12 (stereo not given in full)
inactive: outcome (CRL-7250) | max response (HEK293) -5.82% | outcome (HaCat [1]) | max response (KB-3-1) 9.64% | max response (NIH3T3) 2.01% | outcome (HACAT [2])

COC(=O)Cn1nc(-c2cccc(OC)c2)c2ccccc21
inactive: max response (CRL-7250) 4.76% | max response (HEK293) -5.92% | outcome (HaCat [1]) | max response (KB-3-1) 1.13% | max response (NIH3T3) 2.46% | outcome (HACAT [2])

COCC1OC(n2cnc3c(=O)[nH]cnc32)C(O)C1O (stereo not given)
inactive: outcome (CRL-7250) | max response (HEK293) -3.16% | outcome (HaCat [1]) | max response (KB-3-1) 2.47% | max response (NIH3T3) -2.27% | outcome (HACAT [2])

O=C(NCC(=O)N1CCCC1)Nc1ccc2ccccc2c1
inactive: max response (CRL-7250) 3.04% | max response (HEK293) 2.51% | outcome (HaCat [1]) | outcome (KB-3-1) | max response (NIH3T3) -1.06% | outcome (HACAT [2])

COC(=O)C1=CO[C@@H](O[C@@H]2O[C@H](CO)[C@@H](O)[C@H](O)[C@H]2O)[C@H]2[C@@H]1[C@H](O)C[C@]2(C)O
inactive: outcome (CRL-7250) | max response (HEK293) -1.47% | outcome (HaCat [1]) | outcome (KB-3-1) | max response (NIH3T3) -11.4% | outcome (HACAT [2]) inactive [at 17.4 µM]

O=C(CCCCC1CCCCC1)N1CCC(c2cnc[nH]2)CC1
inactive: max response (CRL-7250) -15.2% | outcome (HaCat [1]) | max response (KB-3-1) -20.1% | outcome (NIH3T3) | outcome (HACAT [2])
active: Potency (HEK293) 5.8 µM

COc1ccc(C(=O)OC2C3C=COC(OC4OC(CO)C(O)C(O)C4O)C3C3(CO)OC23)cc1OC (stereo not given)
inactive: max response (CRL-7250) -2.32% | max response (HEK293) 1.41% | outcome (HaCat [1]) | max response (KB-3-1) 3.28% | max response (NIH3T3) -4.72% | outcome (HACAT [2]) inactive [at 17.4 µM]

O=C(O)Cc1cn([C@@H]2OC[C@@H](O[C@@H]3O[C@H](CO)[C@@H](O)[C@H](O)[C@H]3O)[C@H](O)[C@H]2O[C@@H]2O[C@H](CO)[C@@H](O)[C@H](O)[C@H]2O)c2ccccc12
inactive: max response (CRL-7250) -0.703% | max response (HEK293) 2.5% | outcome (HaCat [1]) | max response (KB-3-1) 5.94% | outcome (NIH3T3) | outcome (HACAT [2]) inactive [at 17.4 µM]

COc1c2cc(c(O[C@@H]3O[C@H](CO)[C@@H](O)[C@H](O)[C@H]3O)c1OC)CCCCC(O)CCc1ccc(O)c-2c1 (stereo not given in full)
inactive: max response (CRL-7250) 0.579% | max response (HEK293) -2.25% | outcome (HaCat [1]) | outcome (KB-3-1) | max response (NIH3T3) 1.47% | outcome (HACAT [2]) inactive [at 17.4 µM]

C[C@@H]1O[C@@H](OC[C@H]2O[C@@H](OCc3ccccc3)[C@H](O)[C@@H](O)[C@@H]2O)[C@H](O)[C@H](O)[C@H]1O
inactive: outcome (CRL-7250) | max response (HEK293) -5.01% | outcome (HaCat [1]) | max response (KB-3-1) -7.21% | max response (NIH3T3) 0.0365% | outcome (HACAT [2]) inactive [at 17.4 µM]

COc1ccc(CC(NC(C)=O)C(=O)O)cc1 (stereo not given)
inactive: max response (CRL-7250) 0.775% | max response (HEK293) -3.66% | outcome (HaCat [1]) | max response (KB-3-1) 6.09% | max response (NIH3T3) 1.53% | outcome (HACAT [2])

CC(C)(O)C1CC=C(C(=O)OC[C@H]2O[C@@H](OC(=O)C3=CCC(C(C)(C)O)CC3)[C@H](O)[C@@H](O)[C@@H]2O)CC1 (stereo not given in full)
inactive: max response (CRL-7250) 3.51% | max response (HEK293) 1.77% | outcome (HaCat [1]) | max response (KB-3-1) 9.42% | outcome (NIH3T3) | outcome (HACAT [2]) inactive [at 17.4 µM]

COC(=O)C1(C)CCCC2(C)c3ccc(C(C)C)cc3C(O)C(O)C12 (stereo not given)
inactive: max response (CRL-7250) -3.44% | max response (HEK293) -25.7% | outcome (HaCat [1]) | outcome (KB-3-1) | outcome (NIH3T3) | outcome (HACAT [2])

OCC(O)C(c1c[nH]c2ccccc12)c1c[nH]c2ccccc12 (stereo not given)
inactive: outcome (CRL-7250) | max response (HEK293) -8.71% | outcome (HaCat [1]) | outcome (KB-3-1) | max response (NIH3T3) 1.42% | outcome (HACAT [2])

CC(=O)/C=C/C1C(C)CC(O[C@@H]2O[C@H](CO)[C@@H](O)[C@H](O)[C@H]2O)CC1(C)C (stereo not given in full)
inactive: outcome (CRL-7250) | max response (HEK293) 3.69% | outcome (HaCat [1]) | outcome (KB-3-1) | outcome (NIH3T3) | outcome (HACAT [2])

CC1(C(=O)O)CCCC2(C)C3CC4C5CC3(CCC12)CC45C (stereo not given)
inactive: max response (CRL-7250) -3.47% | max response (HEK293) 2.22% | outcome (HaCat [1]) | max response (KB-3-1) 4.9% | max response (NIH3T3) -21.3% | outcome (HACAT [2])

COc1ccc(C2(O)c3c(ccc4c3OC(C)(CCC=C(C)C)C=C4)NC(=O)C2OC)cc1 (stereo not given)
inactive: outcome (CRL-7250) | max response (HEK293) -6.81% | outcome (HaCat [1]) | max response (KB-3-1) 5.8% | outcome (NIH3T3) | outcome (HACAT [2]) inactive [at 17.4 µM]

C[C@]12CC[C@@H]3c4ccc(O)cc4CC[C@H]3[C@@H]1C[C@@H](O[C@@H]1O[C@H](C(=O)O)[C@@H](O)[C@H](O)[C@H]1O)[C@@H]2O
inactive: max response (CRL-7250) 2.29% | max response (HEK293) -7.39% | outcome (HaCat [1]) | max response (KB-3-1) 4.13% | max response (NIH3T3) -7.98% | outcome (HACAT [2])

CC1(CO)CCCC2(C)C1C(OC(=O)c1ccccc1)CC1C(=O)OCC12O (stereo not given)
inactive: max response (CRL-7250) -1.52% | max response (HEK293) -0.598% | outcome (HaCat [1]) | max response (KB-3-1) 5.44% | outcome (NIH3T3) | outcome (HACAT [2])

Cn1cc(-c2c[nH]c3ncnc(N4CCOCC4)c23)cn1
inactive: max response (CRL-7250) 0.569% | max response (HEK293) -23.9% | outcome (HaCat [1]) | outcome (KB-3-1) | outcome (NIH3T3) | outcome (HACAT [2])

COc1cc(Nc2nc3ccccc3nc2NS(=O)(=O)c2cccc(NC(=O)c3ccc(C)c(OC)c3)c2)cc(OC)c1
inactive: max response (CRL-7250) -4.07% | max response (HEK293) -14.5% | outcome (HaCat [1]) | max response (KB-3-1) -12.1% | outcome (NIH3T3) | outcome (HACAT [2])

COc1cc(O)c2c(c1)C1(OC2=O)C(C)=CC(=O)C1O (stereo not given)
inactive: outcome (CRL-7250) | max response (HEK293) -12.8% | outcome (HaCat [1]) | max response (KB-3-1) 7.65% | max response (NIH3T3) 4.25% | outcome (HACAT [2])
